Screen size: about 310,000 compounds; about 14,000 (4.5%) showed an effect of 50% or more. The effect is printed as a negative number. The list comes from a sample in which strong results are over-represented; it also holds similar structures and randomly drawn compounds.
target: human ether-à-go-go-related gene (hERG) potassium channel (human, UniProt Q12809); assay: primary screen, population patch clamp on CHO cells stably expressing hERG; higher = less effect of the substance
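Also: peak tail current of the secondary pulse compared with the same well before compound.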

Sequence of human ether-à-go-go-related gene (hERG) potassium channel (Q12809 whole entry, looked up): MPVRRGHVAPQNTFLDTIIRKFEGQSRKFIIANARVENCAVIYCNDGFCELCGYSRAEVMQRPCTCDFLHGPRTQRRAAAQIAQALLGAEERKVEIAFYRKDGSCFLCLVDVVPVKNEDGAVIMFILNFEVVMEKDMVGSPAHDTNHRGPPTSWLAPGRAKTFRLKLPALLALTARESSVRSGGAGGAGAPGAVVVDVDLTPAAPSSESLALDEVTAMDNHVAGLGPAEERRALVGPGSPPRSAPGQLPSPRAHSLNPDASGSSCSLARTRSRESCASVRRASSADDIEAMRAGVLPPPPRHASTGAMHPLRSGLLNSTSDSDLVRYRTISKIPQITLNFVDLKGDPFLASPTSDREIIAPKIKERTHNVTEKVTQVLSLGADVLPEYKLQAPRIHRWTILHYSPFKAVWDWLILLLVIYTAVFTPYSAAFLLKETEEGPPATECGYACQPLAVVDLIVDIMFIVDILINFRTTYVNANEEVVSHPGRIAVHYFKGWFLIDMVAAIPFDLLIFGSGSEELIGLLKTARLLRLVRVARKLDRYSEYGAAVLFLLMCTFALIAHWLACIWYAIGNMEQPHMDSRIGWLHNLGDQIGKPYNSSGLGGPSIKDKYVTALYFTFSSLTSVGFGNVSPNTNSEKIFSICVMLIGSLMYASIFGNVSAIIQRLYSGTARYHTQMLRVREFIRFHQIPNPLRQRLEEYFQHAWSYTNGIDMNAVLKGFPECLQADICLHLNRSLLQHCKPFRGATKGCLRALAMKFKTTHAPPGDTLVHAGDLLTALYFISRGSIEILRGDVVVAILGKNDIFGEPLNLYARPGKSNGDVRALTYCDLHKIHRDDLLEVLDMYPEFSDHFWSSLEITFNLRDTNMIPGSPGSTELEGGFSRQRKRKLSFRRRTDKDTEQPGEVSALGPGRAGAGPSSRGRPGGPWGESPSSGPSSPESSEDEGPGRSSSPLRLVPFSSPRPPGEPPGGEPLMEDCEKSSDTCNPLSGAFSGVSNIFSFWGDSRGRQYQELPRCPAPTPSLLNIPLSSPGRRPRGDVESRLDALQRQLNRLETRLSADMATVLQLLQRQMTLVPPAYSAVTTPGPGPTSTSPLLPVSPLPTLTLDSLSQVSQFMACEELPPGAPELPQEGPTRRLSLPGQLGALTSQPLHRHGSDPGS

| SMILES | hERG current change (%, negative = inhibition) at 10uM |
| --- | --- |
| CCCC(=O)N1CCCC(C(=O)c2ccc(OC)c(OC)c2)C1 (centres unmarked) | 12.7% |
| CC(NCc1cccc(OCc2ccccc2)c1)C(O)c1ccccc1.Cl (centres unmarked) | -50.9% |
| O=C(NNC(=O)C1CC(=O)N(Cc2ccccc2)C1)c1ccc(F)cc1 (centres unmarked) | 2.46% |
| COC(=O)c1nn(-c2ccccc2)c(Cl)c1/C=N/OCc1ccc(Cl)cc1Cl | 20.6% |
| CCN(CC(=O)NCc1ccc(F)cc1)C(=O)CN1CCN(c2ccc(OC)cc2)CC1.O=C(O)C(=O)O | -61.9% |
| COc1ccc(C(=O)COC(=O)CN2C(=O)NC(C)(C)C2=O)cc1OC | -1.87% |
| CN(C)CCOC(=O)c1ccc2c(c1)S(=O)(=O)c1ccccc1C2=O.Cl | -6.3% |
| CCOc1ccc(Nc2nc(N)nc(CSC(=S)N3CCOCC3)n2)cc1 | -2% |
| CN(C)CCCNc1ncnc2c1c(-c1ccccc1)cn2-c1ccccc1 | -64.4% |
| CCOc1cc(N2CCOCC2)c(OCC)cc1NC(=O)CN1C(=O)NC(Cc2ccccc2)C1=O (centres unmarked) | -25.5% |
| O=C(NCC1OCCc2ccccc21)c1ccc(NC(=O)c2cccc(Br)c2)cc1 (centres unmarked) | 2.42% |
| O=C1NC(=O)N(c2ccccc2)C1=O | 19.9% |
| O=C(N/N=C/c1c(O)ccc2ccccc12)Nc1ccccc1 | 16.3% |
| O=C(CCc1ccncc1)N1CCCC(Nc2ccc(F)c(F)c2)C1 (centres unmarked) | -56% |
| COC(=O)c1ccc(C2c3c(oc4ccc(F)cc4c3=O)C(=O)N2CCO)cc1 (centres unmarked) | 3.74% |
| CCN(CC)S(=O)(=O)c1ccc(N2CCN(CCO)CC2)nc1 | -3.97% |
| COc1cccc(NC(=O)NC2CCN(Cc3nnnn3Cc3ccc(F)cc3)CC2)c1 | -53.2% |
| CC(C)NC(=O)c1cc2c(-c3ccc(Cl)cc3)nn(C)c2s1 | 4.67% |
| CCCCc1nnc(NC(=O)CCc2ccccc2)s1 | 19.3% |
| CC(=O)NC(Cc1ccccc1C)C(=O)NC1CCN(c2ncccc2[N+](=O)[O-])CC1 (centres unmarked) | -1.73% |
| Cc1ccc(S(=O)(=O)/N=C(/c2ccccc2)N(C)C)c(C)c1 | 12.7% |
| Cc1ccc(-n2ncc3c2CC(C)(C)CC3NC(=O)c2ccccn2)cc1 (centres unmarked) | -73.7% |
| c1coc(CNc2nc(-c3ccncc3)cs2)c1 | -3.17% |

| SMILES | hERG current change (%, negative = inhibition) at 10uM |
| --- | --- |
| CCOC(=O)c1ccc(NC(=O)COc2cc3oc(=O)c(CC(C)O)c(C)c3cc2Cl)cc1 (centres unmarked) | 13.7% |
| COc1ccc(CCNCC(O)COc2c(C)cccc2C)cc1OC.O=C(O)C(=O)O (centres unmarked) | 6.84% |
| O=C1C2CCCN2C(=O)N1CCCN1CCN(c2ccc([N+](=O)[O-])cc2)CC1 (centres unmarked) | -68.3% |
| CN(CCc1ccccn1)C(=O)c1ccc(OC2CCN(CCc3ccccc3)CC2)cc1 | -58.5% |
| O=C(CCCCCN1C(=O)[C@@H]2Cc3ccccc3CN2C1=O)Nc1cccc(F)c1 | -67.9% |
| CCOC(=O)C1CCN(C/C=C/c2ccccc2[N+](=O)[O-])CC1 | -70.2% |
| Cl.O=C(NCCN1CCOCC1)c1ccc(Cl)c(S(=O)(=O)N2CCCCCC2)c1 | -40.1% |
| COc1ccc(N2CCN(CCNC(=O)Nc3ccc(Cl)cc3)CC2)cc1 | -60.7% |
| C/C(=N/NS(=O)(=O)c1ccc(C(C)(C)C)cc1)c1ccc2c(c1)OCO2 | -3.17% |
| CCN(CC)C(=O)CC(c1ccc2c(c1)OCO2)c1c(OC)cc(OC)c2c(-c3ccccc3)cc(=O)oc12 (centres unmarked) | 5.08% |
| CCCC(=O)N(CCN(Cc1ccccc1)C(=O)CCC)Cc1ccccc1 | -42.5% |
| COc1ccc(OCC(=O)N2CCN(C(=O)c3cccs3)CC2)cc1 | -43.3% |
| COC(=O)c1ccc(NC(=O)c2ccc3nc(C)sc3c2)cc1 | 15.8% |
| COCCCNC(=O)CCCCCNS(=O)(=O)c1ccc(Br)cc1 | -21.4% |
| Cc1ccc(/C=N/NC(=O)NN(C)c2ncc(C(F)(F)F)cc2Cl)cc1 | -3.09% |
| COC(=O)C1=C(c2ccc3ccccc3c2)C[C@@H]2CC[C@H]1N2C(=O)NCCCOC(C)C | -7.68% |
| CCOc1cc(/C=N/NC(=O)N/N=C/c2ccc(O)c(OCC)c2)ccc1O | -10.1% |
| CCOc1ccc(OCC(O)CN2CCc3ccccc3C2)cc1.Cl (centres unmarked) | -66.3% |
| COC(=O)CSC1=C(C#N)C(c2ccc(Cl)cc2)C(C(=O)OC)C(=O)N1 (centres unmarked) | 0.571% |
| COc1ccc(C(C)=O)cc1CSc1nc2cc(Cl)ccc2o1 | 9.66% |
| CC(C)(C)NC(=O)Cn1c(SCC(=O)NCc2cccs2)nc2ccccc21 | 6.18% |
| COc1ccc2[nH]c(=O)c(CN(c3ccc(C)c(C)c3)S(C)(=O)=O)cc2c1 | 12.9% |
| O=Cc1ccc(N2N=C(c3ccccc3)CC2c2ccccc2)cc1 (centres unmarked) | 24.3% |

| SMILES | hERG current change (%, negative = inhibition) at 10uM |
| --- | --- |
| CC1CC(C)CN(CCOCCSc2ccccc2)C1.O=C(O)C(=O)O (centres unmarked) | -45.1% |
| CCN(CC(=O)Nc1ccc(NC(C)=O)cc1)C(=O)c1cc(-c2ccccc2)nn1-c1ccccc1 | 8.43% |
| C=CCNc1nc(NCCN2CCOCC2)nc(OC)n1 | -4.89% |
| O=C(NCc1ccc(Cl)cc1)c1ccc(NC(=O)C2CCCO2)cc1 (centres unmarked) | 13.2% |
| COc1ccc2nc(SCCN(C)C)[nH]c2c1.Cl | 12.3% |
| CC(C)=CCN1CCN(Cc2cc(CC(C)C)n[nH]2)CC1CCO (centres unmarked) | -9.57% |
| C[C@H]1CN=C(N(C)C)N1CCCCc1ccccc1 | -25.5% |
| CC1CN(C2=Nc3cccc4cccc2c34)CC(C)O1 (centres unmarked) | -47.6% |
| O=C1CCN(C(=O)CCCn2c(=O)oc3ccccc32)CC1 | 17% |
| C/C(=N/NC(=O)c1ccc(Cl)cc1Cl)c1cccnc1 | 16.4% |
| O=C(/C=C\Nc1ccc2c(c1)OCO2)c1cccs1 | 17.6% |
| c1ccc(C2=Nn3c(nnc3-c3cc(-c4ccccc4)n[nH]3)SC2)cc1 | 6.46% |
| O=C(c1ccco1)N1N=C(c2cccs2)CC1c1cc([N+](=O)[O-])ccc1O (centres unmarked) | 7.51% |
| Cc1nc2c3cc(F)ccc3n(CCN3CCCCC3)c2s1.Cl | -69.9% |
| COc1cc(CNCCN2CCOCC2)ccc1OCc1ccccc1Cl.Cl | -45.7% |
| CC(=O)O.Cc1nc2nc(CSc3nnc(C)s3)cc(=O)n2[nH]1 | 13.9% |
| CC(C)C(=O)NS(=O)(=O)c1ccc(N)cc1 | 8.54% |
| CCN(CC)CCCNc1cc(C(F)(F)F)c(C#N)c2nc3ccccc3n12 | -18.4% |
| Cc1nc2ccccc2n1Cc1ccc(Cl)cc1 | -2.56% |
| CCN(CC)S(=O)(=O)c1ccc(N2CCCC2)c(NC(=O)Cc2cc(OC)c(OC)c(OC)c2)c1 | -8.43% |
| CN(CC(=O)Nc1ccc(Cl)c(C(F)(F)F)c1)C(=O)Cc1n[nH]c(=O)c2ccccc12 | -16.2% |
| COc1cc2c(cc1OC)[C@H](C)N(C(=O)NCc1ccccc1)CC2 | 5.78% |
| CC1CCN(CC(O)CN2c3ccccc3Sc3ccccc32)CC1 (centres unmarked) | -59.2% |

| SMILES | hERG current change (%, negative = inhibition) at 10uM |
| --- | --- |
| COc1ccc(NC(=O)C/C(C)=N/NC(=O)c2cccs2)c([N+](=O)[O-])c1 | -54.4% |
| O=C(c1[nH]ncc1-c1cccc(Br)c1)C1CO1 (centres unmarked) | 3.39% |
| O=C(NCCNS(=O)(=O)c1ccccc1)N1CCOCC1 | 18.3% |
| OC(c1cc(-c2ccc(Cl)cc2)nc2ccccc12)C1CCCCN1 (centres unmarked) | -52.6% |
| C=CCC(CC=C)(C(=O)O)c1ccccc1 | -8.46% |
| CC1CCN(C(=O)CNC(=O)Cc2ccccc2)CC1 | 9.53% |
| Cc1ccc(C)c(N(CC(=O)NC2CCCC2)S(=O)(=O)c2ccccc2)c1 | 19.9% |
| O=C(CCN1CCN(c2ccccc2)CC1)N/N=C/c1ccccc1O | -16% |
| CCCCn1c(SCC(=O)Nc2cc(NC(=O)c3ccco3)ccc2C)nc2ccccc2c1=O | -8.62% |
| CCN(CC)Cc1cc2ccccc2c2c1COC2 | -44.1% |
| COc1cccc(-c2nc(CS(=O)(=O)CC(=O)Nc3cc(F)ccc3F)c(C)o2)c1 | 8.16% |
| Cc1ccc(NC(=O)/C(=C/c2ccncc2)NC(=O)c2ccccc2)cc1 | -9.82% |
| O=C(c1ccc(Br)o1)N1CCN(CCOc2ccccc2)CC1 | -54.1% |
| Cc1cc(SCC(=O)OCC(=O)N(C)c2ccccc2)nc2ccccc12 | -22.8% |
| CCOc1ccc(-n2c(SCc3ccc(C#N)cc3)nnc2-c2cccnc2)cc1 | -71.9% |
| O=c1ccc(/C=C/c2ccccc2)nn1Cc1ccc(Cl)cc1Cl | 8.47% |
| C#CCOCCOCCOCCNc1nc(N2CCOCC2)nc(N2CCN(C(=O)CCCCCCCCCCNC(=O)[C@H](CO)n3cc(CCCSC)nn3)CC2)n1 | -0.214% |
| COc1cc(CCCN2C(=S)NC[C@@H]2CC2CCCCC2)cc(OC)c1OC | -1.89% |
| CCCN1C2CCCC1CC(NC(=O)c1cccc(Cl)c1)C2 (centres unmarked) | -38.9% |
| O=C(CSc1ncccn1)N1CCN(Cc2ccccc2)CC1 | 9.31% |
| F[B-](F)(F)F.OCCC[NH+]=c1cc(-c2ccccc2)oc2ccc(Cl)cc12 | -79.1% |
| CN1CCN(C(=O)c2ccc(OCCOc3ccccc3)cc2)CC1 | -9.69% |
| COc1ccc(OCC(=O)Nc2ccc3c(c2)nc(CCN2CCCC2)n3C)cc1 | -55% |
